Reference: PubChem BioAssay (EPA / NIEHS)
The source made the active and inactive calls. The calls were made as follows: active = hit-call score of the fitted dose curve at least 0.9, where 1 is the maximum; inactive = score below 0.9.

How the values were obtained:
[1] = read-out: TIMP metallopeptidase inhibitor 2 (TIMP2), TIMP2 (gene 7077); test: BSK_KF3CT_TIMP2: BioMAP Diversity Plus: KF3CT Assay for TIMP metallopeptidase inhibitor 2 (TIMP2) Biomarker Activity (AID 2283071); details: primary human keratinocytes with fibroblasts; actives raise or lower the signal
Summary of the method: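 Co-culture of human primary keratinocytes and foreskin fibroblasts, measured 24 h after chemical dosing. TIMP-2 quantified by ELISA and fitted in both directions relative to DMSO. Cytotoxicity checked in parallel cultures by SRB total-protein staining.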

[2] = read-out: Transforming growth factor beta 1 (TGFb1), TGFB1 (gene 7040); test: BSK_KF3CT_TGFb1: BioMAP Diversity Plus: KF3CT Assay for Transforming growth factor beta 1 (TGFb1) Biomarker Activity (AID 2283072); details: primary human keratinocytes with fibroblasts; actives raise or lower the signal
Summary of the method: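 Human keratinocyte/foreskin fibroblast co-culture; TGF-b1 measured by ELISA 24 h after dosing, fitted bidirectionally versus DMSO. Cytotoxicity checked in parallel cultures by total protein (SRB staining, 560 nm).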

[3] = read-out: C-C motif chemokine 2 (Homo sapiens) (UniProt P13500); test: BSK_KF3CT_MCP1: BioMAP Diversity Plus: KF3CT Assay for Monocyte Chemoattractant Protein 1 (MCP1/CCL2) Biomarker Activity (AID 2283073); details: primary human keratinocytes with fibroblasts; actives raise or lower the signal
Summary of the method: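 Human keratinocyte–foreskin fibroblast co-culture; MCP-1 measured by ELISA 24 h after dosing. Bidirectional fit vs DMSO; cytotoxicity tracked by SRB total protein in parallel cultures.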

[4] = read-out: Matrix Metallopeptidase 9 (MMP9), MMP9 (gene 4318); test: BSK_KF3CT_MMP9: BioMAP Diversity Plus: KF3CT Assay for Matrix Metallopeptidase 9 (MMP9) Biomarker Activity (AID 2283074); details: primary human keratinocytes with fibroblasts; actives raise or lower the signal;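 as to AC50: MMP9 protein level quantified by ELISA in the co-culture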
Summary of the method: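 Human keratinocyte and foreskin fibroblast co-culture exposed to chemicals for 24 h; MMP9 biomarker measured by ELISA, bidirectional fitting relative to DMSO; cytotoxicity tracked by SRB total protein staining in parallel cultures.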

[5] = read-out: urokinase plasminogen activator (uPA), PLAU (gene 5328); test: BSK_KF3CT_uPA: BioMAP Diversity Plus: KF3CT Assay for urokinase plasminogen activator (uPA) Biomarker Activity (AID 2283075); details: primary human keratinocytes with fibroblasts; actives raise or lower the signal
Summary of the method: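 Primary human keratinocyte/foreskin fibroblast co-culture exposed to chemical; uPA measured by ELISA at 24 h. Bidirectional fit versus DMSO, with parallel SRB total-protein staining for cytotoxicity.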

CD40, CD40 (gene 958) [6] = test: BSK_LPS_CD40: BioMAP Diversity Plus: LPS Assay for CD40 Biomarker Activity (AID 2283076); details: primary human HUVEC with PBMC; actives raise or lower the signal
Summary of the method: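 HUVEC plus PBMC co-culture stimulated with LPS; CD40 quantified by ELISA 24 h after compound dosing. Fitting was bidirectional relative to DMSO. SRB staining of parallel cultures flagged overt cytotoxicity.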

[7] = read-out: E-selectin (Homo sapiens) (UniProt P16581); test: BSK_LPS_Eselectin: BioMAP Diversity Plus: LPS Assay for Eselectin Biomarker Activity (AID 2283077); details: primary human HUVEC with PBMC; actives raise or lower the signal
Summary of the method: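 Human umbilical vein endothelial cells co-cultured with PBMC under LPS stimulation; cell-surface E-selectin measured by ELISA 24 h after dosing. Change in either direction versus DMSO, with SRB total-protein staining in parallel cultures for cytotoxicity.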

[8] = read-out: Interleukin-8 (IL8), CXCL8 (gene 3576); test: BSK_LPS_IL8: BioMAP Diversity Plus: LPS Assay for Interleukin-8 (IL8) Biomarker Activity (AID 2283078); details: primary human HUVEC with PBMC; actives raise or lower the signal
Summary of the method: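 Human umbilical vein endothelial cells co-cultured with PBMC, LPS-stimulated, exposed to compound for 24 h. IL-8 quantified by ELISA; fitted in both directions against DMSO, with SRB total-protein staining of parallel cultures for cytotoxicity.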

[9] = BSK_LPS_SRB: Viability Assessment in the BioMAP Diversity Plus: LPS Assay (AID 2283079); details: primary human HUVEC with PBMC;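 also: total protein by sulforhodamine B absorbance as a cytotoxicity measure; measured one day after compound addition; fitted in both directions against DMSO so loss or gain of signal counts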
Summary of the method: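 Co-culture of human umbilical vein endothelial cells and PBMC, read 24 h after dosing. Total protein by 0.1% SRB staining after 10% TCA fixation, absorbance at 560 nm; bidirectional fit against DMSO.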

[10] = read-out: Interleukin-1 alpha (IL1a), IL1A (gene 3552); test: BSK_LPS_IL1a: BioMAP Diversity Plus: LPS Assay for Interleukin-1 alpha (IL1a) Biomarker Activity (AID 2283080); details: primary human HUVEC with PBMC; actives raise or lower the signal
Summary of the method: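 Human umbilical vein endothelial cells co-cultured with PBMC and stimulated with LPS; IL-1a measured by ELISA 24 h after dosing. Bidirectional fitting against DMSO; cytotoxicity checked by SRB staining in parallel cultures.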

[11] = read-out: Monocyte Chemoattractant Protein-1 (MCP1), CCL2 (gene 6347); test: BSK_LPS_MCP1: BioMAP Diversity Plus: LPS Assay for Monocyte Chemoattractant Protein-1 (MCP1) Biomarker Activity (AID 2283081); details: primary human HUVEC with PBMC; actives raise or lower the signal;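 also: secreted MCP-1 protein quantified by ELISA in culture supernatant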
Summary of the method: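 Human umbilical vein endothelial cells co-cultured with PBMC, LPS-stimulated; secreted MCP-1 measured by ELISA 24 h after compound addition. Bidirectional curve fitting against DMSO baseline; SRB total-protein staining in parallel cultures for cytotoxicity.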

[12] = BSK_LPS_PGE2: BioMAP Diversity Plus: LPS Assay for Prostaglandin E2 (PGE2) Biomarker Activity (AID 2283082); details: primary human HUVEC with PBMC; actives raise or lower the signal;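 as to AC50: secreted prostaglandin E2 measured by ELISA in LPS-stimulated co-culture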
Summary of the method: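 HUVEC plus human PBMC co-culture stimulated with LPS; secreted PGE2 quantified by ELISA 24 h after chemical dosing. Activity fitted bidirectionally against DMSO baseline; parallel SRB staining (0.1% SRB after 10% TCA fixation, 560 nm) flags overt cytotoxicity.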

[13] = read-out: Tumor necrosis factor (Homo sapiens) (UniProt P01375); test: BSK_LPS_TNFa: BioMAP Diversity Plus: LPS Assay for Tumour Necrosis Factor alpha (TNFa) Biomarker Activity (AID 2283085); details: primary human HUVEC with PBMC; actives raise or lower the signal
Summary of the method: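 Human umbilical vein endothelial cells co-cultured with PBMC and stimulated with LPS. TNFa was measured by ELISA 24 h after chemical dosing, fitted bidirectionally relative to DMSO.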

[14] = read-out: Vascular cell adhesion molecule 1 (VCAM1), VCAM1 (gene 7412); test: BSK_LPS_VCAM1: BioMAP Diversity Plus: LPS Assay for Vascular cell adhesion molecule 1 (VCAM1) Biomarker Activity (AID 2283086); details: primary human HUVEC with PBMC; actives raise or lower the signal
Summary of the method: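 Human umbilical vein endothelial cells co-cultured with PBMC and stimulated with LPS; VCAM-1 measured by ELISA 24 h after dosing. Bidirectional curve fitting against DMSO baseline; cytotoxicity tracked in parallel by SRB total-protein staining.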

CD38, CD38 (gene 952) = test: BSK_SAg_CD38: BioMAP Diversity Plus: SAg Assay for CD38 Biomarker Activity (AID 2283087); details: primary human HUVEC with PBMC; actives raise or lower the signal
Summary of the method: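 Human HUVEC plus PBMC co-culture stimulated with superantigen; CD38 measured by ELISA 24 h after chemical dosing. Fluorescence read-out, bidirectional fit against DMSO; cytotoxicity tracked in parallel by SRB and Alamar Blue.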

CD40, CD40 (gene 958) [15] = test: BSK_SAg_CD40: BioMAP Diversity Plus: SAg Assay for CD40 Biomarker Activity (AID 2283088); details: primary human HUVEC with PBMC; actives raise or lower the signal
Summary of the method: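 HUVEC plus PBMC co-culture, superantigen-activated, with CD40 read by ELISA 24 h after dosing. Curves fitted in both directions against DMSO. Overt cytotoxicity checked by parallel SRB total-protein staining.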

CD69, CD69 (gene 969) = test: BSK_SAg_CD69: BioMAP Diversity Plus: SAg Assay for CD69 Biomarker Activity (AID 2283089); details: primary human HUVEC with PBMC; actives raise or lower the signal;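 also: cell surface CD69 protein quantified by ELISA with fluorescence detection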
Summary of the method: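 HUVEC co-cultured with PBMC were dosed with chemical, and CD69 was measured by ELISA with fluorescence read-out 24 h later. Bidirectional curve fitting used DMSO as negative control and activity baseline.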

[16] = read-out: Monocyte Chemoattractant Protein-1 (MCP1), CCL2 (gene 6347); test: BSK_SAg_MCP1: BioMAP Diversity Plus: SAg Assay for Monocyte Chemoattractant Protein-1 (MCP1) Biomarker Activity (AID 2283090); details: primary human HUVEC with PBMC; actives raise or lower the signal
Summary of the method: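 MCP-1 levels in the endothelial–PBMC SAg co-culture were quantified by ELISA at 24 h post-dosing; both increases and decreases versus DMSO scored. Cytotoxicity monitored by SRB total protein in parallel cultures.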

[17] = read-out: Macrophage colony-stimulating factor (MCSF), CSF1 (gene 1435); test: BSK_LPS_MCSF: BioMAP Diversity Plus: LPS Assay for Macrophage colony-stimulating factor (MCSF) Biomarker Activity (AID 2283083); details: primary human HUVEC with PBMC; actives raise or lower the signal
Summary of the method: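 HUVEC–PBMC co-culture, M-CSF measured by ELISA 24 h after chemical dosing. Fitted in both directions relative to DMSO as negative control; overt cytotoxicity assessed by SRB total-protein staining in parallel cultures.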

Measured: AC50

Chain of Tumor necrosis factor (Homo sapiens) (P01375 whole entry, looked up): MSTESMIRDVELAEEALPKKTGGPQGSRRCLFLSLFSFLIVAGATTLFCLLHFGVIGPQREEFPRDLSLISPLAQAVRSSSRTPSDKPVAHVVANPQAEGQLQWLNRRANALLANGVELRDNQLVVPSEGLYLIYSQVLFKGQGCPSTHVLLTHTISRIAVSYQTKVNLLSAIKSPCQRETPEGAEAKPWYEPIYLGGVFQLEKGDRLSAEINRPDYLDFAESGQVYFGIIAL
Chain of E-selectin (Homo sapiens) (P16581 whole entry, looked up): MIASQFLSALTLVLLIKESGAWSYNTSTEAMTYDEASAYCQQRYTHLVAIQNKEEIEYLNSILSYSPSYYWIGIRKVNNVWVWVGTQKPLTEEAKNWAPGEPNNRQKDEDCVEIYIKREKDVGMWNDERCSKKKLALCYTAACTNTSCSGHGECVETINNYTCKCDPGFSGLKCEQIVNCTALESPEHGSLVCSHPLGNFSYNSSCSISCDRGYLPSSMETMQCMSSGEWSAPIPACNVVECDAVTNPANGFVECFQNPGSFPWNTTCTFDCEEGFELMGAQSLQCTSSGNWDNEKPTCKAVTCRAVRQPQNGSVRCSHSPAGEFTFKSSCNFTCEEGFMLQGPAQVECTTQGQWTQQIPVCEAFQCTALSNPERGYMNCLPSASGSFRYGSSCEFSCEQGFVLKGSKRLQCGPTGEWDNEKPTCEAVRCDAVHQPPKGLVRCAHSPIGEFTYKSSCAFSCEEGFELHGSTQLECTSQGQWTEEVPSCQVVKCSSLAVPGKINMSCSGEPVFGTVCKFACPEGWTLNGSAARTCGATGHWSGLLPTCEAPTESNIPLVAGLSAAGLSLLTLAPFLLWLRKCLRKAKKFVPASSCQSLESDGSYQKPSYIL

NCc1cccc(C2CCN(C(=O)c3ccc(C#Cc4ccccc4F)o3)CC2)c1
active: [1] 8.8 µM | [2] 10.4 µM | [3] 20 µM | [4] 11.3 µM | [5] 11.1 µM | CD40, CD40 (gene 958) [6] 8.42 µM | [7] 35.6 µM | [8] 25.8 µM | [9] 15.3 µM | [10] 17.1 µM | [11] 16.1 µM | [13] 27.7 µM | [14] 24.6 µM | CD38, CD38 (gene 952) 17.4 µM | CD40, CD40 (gene 958) [15] 15.3 µM | CD69, CD69 (gene 969) 22.1 µM | [16] 28 µM
inactive: [12]

Cc1oc2c(NC(=O)c3c(Cl)cccc3Cl)cccc2c1C(C)(C)O
active: [1] 5.2 µM | [7] 6.04 µM | [9] 26.5 µM | [12] 21.1 µM | CD40, CD40 (gene 958) [15] 20.9 µM | CD69, CD69 (gene 969) 19.2 µM | [16] 7.57 µM
not listed: [5] | [11] | CD38, CD38 (gene 952)
inactive: all other assays above

CCN(Cc1cccnc1)C(=O)c1cccc(Cl)c1[C@]1(C)C(=O)N(Cc2ccc(OC)cc2OC)c2ccc(Cl)cc21
inactive: [1] | [2] | [3] | [12] | [13]
active: [4] 4.21 µM | CD40, CD40 (gene 958) [6] 5.26 µM | [7] 10.8 µM | [8] 5.54 µM | [9] 6.69 µM | [10] 4.18 µM | [14] 5.26 µM | CD38, CD38 (gene 952) 8.35 µM | CD40, CD40 (gene 958) [15] 5.55 µM | CD69, CD69 (gene 969) 7.2 µM | [16] 5.36 µM
